Many of the other results were omitted from the sample, so hits are more common in it than they were.
FBPA Giardia inh – Giardia lamblia aldolase inhibition; A8B2U2; purified Giardia FBPA; Potency, µM (titrated, usually from 59.6 µM), hits mostly inhibitors; hit rate 0.71% among 290,000; AID 2451; note: nearly all actives have a fitted effect of over 55% in size
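40 nM FBPA preincubated 10 min at RT with compound (up to 57.5 uM final), then substrate plus GAPDH/TPI/NAD/arsenate coupling and diaphorase/resazurin added. Fluorescence read after 20 min at RT, 525/598 nm.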
CHX counter – counter-screen hit for Shiga toxin inhibitors, cycloheximide | cell reporter, cycloheximide protein synthesis inhibition counterscreen | max response, % | hit rate 12% among 300,000; in the data active = max response mostly above about 13%, no sharp cut-off; inactive = mostly below about 14%; note: read at 38.3 µM for the half of the compounds with a filed dose
TbPYK inhibitor – blocks Trypanosoma brucei pyruvate kinase | TbPYK enzyme, Kinase-Glo Plus ATP luminescence, 45 min | Potency, µM (series often up to 76.8 µM), hits mostly inhibitors | hit rate 0.12% among 410,000; note: nearly all actives have a fitted effect of over 50% in size
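TbPYK + substrate in 50 mM TEA pH 7.2, 100 mM KCl, 10 mM MgCl2, 0.05% BSA, 0.01% Tween-20; cpd pinned; ADP 130 uM final; 45 min RT; Kinase-Glo Plus 10 min; luminescence endpoint.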
LmPK inh – inhibitors of Leishmania mexicana pyruvate kinase; Q27686; purified LmPK, Kinase-Glo ATP luminescence, 1 h; Potency, µM (titrated, usually from 57.5 µM), hits mostly inhibitors; hit rate 0.37% among 290,000
Target sequence (Q27686 whole entry, looked up): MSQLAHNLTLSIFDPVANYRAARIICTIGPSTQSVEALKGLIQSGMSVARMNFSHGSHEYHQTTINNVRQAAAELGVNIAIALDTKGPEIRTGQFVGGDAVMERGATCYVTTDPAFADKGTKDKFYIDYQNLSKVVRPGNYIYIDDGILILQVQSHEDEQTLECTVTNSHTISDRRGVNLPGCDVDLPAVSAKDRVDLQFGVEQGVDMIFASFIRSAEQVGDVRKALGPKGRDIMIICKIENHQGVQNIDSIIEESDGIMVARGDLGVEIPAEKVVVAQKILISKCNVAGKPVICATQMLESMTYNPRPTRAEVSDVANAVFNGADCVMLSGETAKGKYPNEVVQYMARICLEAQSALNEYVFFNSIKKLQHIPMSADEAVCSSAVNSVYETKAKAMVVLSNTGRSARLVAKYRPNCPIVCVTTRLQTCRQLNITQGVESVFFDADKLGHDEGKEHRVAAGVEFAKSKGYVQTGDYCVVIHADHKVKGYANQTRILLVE
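0.1 nM LmPK, 0.5 mM PEP, 0.1 mM ADP; 50 mM imidazole pH 7.2, 7 mM MgCl2, 50 mM KCl; 1 h RT. Kinase-Glo luminescence readout, normalized to no-enzyme (full inhibition) and uninhibited wells.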
Shiga toxin inh – blocks Shiga toxin action in Vero cells. hit rate 9.2% among 290,000. AID 2315. Vero cells, Shiga toxin protein synthesis inhibition reporter. inhibition, % at 38.7 µM; in the data active = inhibition mostly above about 28%, no sharp cut-off; inactive = mostly below about 43%
Sm TGR inh – inhibitors of Schistosoma mansoni thioredoxin glutathione reductase; hit rate 3% among 360,000; purified TGR, DTNB reduction, TNB absorbance 405 nm; Q962Y6; Potency, µM (doses to about 114 µM), most hits filed as inhibitors; note: nearly all actives have a fitted effect of over 60% in size
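First, TGR (20 nM dispensed) and NADPH were mixed with compound. Second, a 15 min room-temperature incubation followed. Third, further NADPH and then DTNB were added to start the reaction. Finally, TNB absorbance was monitored kinetically.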
A number is an active result; n = inactive; u = inconclusive; x = no result given; + = active, no number; [ ] = dose if it differs, or a comment. Unless noted, calls come from the whole dose curve; as a rule, active = well fitted curve in the direction sought with a large enough effect; inconclusive = small, poorly fitted or top-dose-only effect, or another doubt; inactive = no such curve, though single readings can be large; an effect the other way counts as inactive or inconclusive.

SMILES | FBPA Giardia inh | CHX counter | TbPYK inhibitor | LmPK inh | Shiga toxin inh | Sm TGR inh
Cc1ccc2[nH]c(SCC(=O)N3CCOCC3)nc2c1C | n | 52.2 | n | n | 97.9 | n
Cc1ccc2nc(SCC(=O)c3c[nH]c4ccccc34)[nH]c2c1 | n | n | n | n | 70.5 | x
COc1cccc(CNC(=O)C2CCN(S(=O)(=O)c3ccc4c(c3)CC(C)N4C(C)=O)CC2)c1 (configuration not stated) | n | n | n | n | n | n
O=C(NCCc1ccccc1)c1ccc(NC(=O)c2cccnc2)cc1 | n | 23 | n | n | 37 | n
Cc1cc(S(=O)(=O)Cc2noc(-c3c(C)noc3C)n2)c(C)cc1Cl | n | n | n | n | n | n
CSc1ccccc1NC(=S)Nc1ccc(S(N)(=O)=O)cc1 | n | n | n | n | n | 22.4µM
Cc1cnc(C(=O)Nc2ccccc2F)cn1 | n | 43 | n | 18µM | 84 | n
COC(=O)C1=NNC(C(=O)OC)C1c1ccccc1 (configuration not stated) | x | x | n | x | x | x
COc1ccc(OC)c2c(C)c(C)[nH]c12 | n | n | n | n | n | 32µM
N#Cc1cccc(NC(=O)c2cc3c(s2)-c2ccc(Cl)cc2SC3)c1 | x | x | n | x | x | n
CCOC(=O)c1[nH]c2ccc(OC)cc2c1NC(C)=O | n | n | n | n | n | n
Cc1cccn2cc(COc3cccc([N+](=O)[O-])c3)nc12 | n | 22 | n | n | 61 | n
O=C(c1cc2ccccc2o1)N1CCN(c2ccccn2)CC1 | x | n | n | n | n | n
COc1cccc(-c2cn3c(n2)sc2cc(C(=O)NCCCc4ccccc4)ccc23)c1 | x | x | n | x | x | n
Cc1cccc2sc(NC(=O)CSc3cn[nH]n3)nc12 | n | n | n | n | n | n
CCCC(=O)Nc1ccc(NCc2ccc(C)s2)cc1 | n | + | n | n | n | n
CCCN(CC1CC1)C(=O)CCc1nnc(C(OC)c2ccccc2)o1 (configuration not stated) | n | n | n | n | 46 | n
COc1ccc(CNC(=O)CN2C(=O)COc3ccc(S(=O)(=O)N4CCCCCC4)cc32)cc1 | x | x | n | x | x | n
O=C(Nc1cccnc1Cl)c1cc2c(s1)-c1ccccc1OC2 | n | n | n | n | 27 | n
O=C(NNC(=O)c1cc(OCC(F)(F)F)ccc1OCC(F)(F)F)c1cccc(C(F)(F)F)c1 | n | 19.7 | n | n | 55.9 | n
COc1ccc(CNC(=O)c2cc3cc(OC)ccc3oc2=O)cc1 | n | n | n | n | n | n
CCC(Sc1nnnn1C)C(=O)Nc1ccc(C(C)=O)cc1 (configuration not stated) | n | 23 | n | n | 115 | n
Cc1ccc(N=C2NC(=O)C(CO)(CO)S2)cc1 | n | 8.8 | n | n | n | n
CCOC(=O)c1cccc(NS(=O)(=O)c2cc(Br)cc3c2N(C(=O)C2CC2)CC3)c1 | x | x | n | x | x | n
COC(=O)CSc1nc2cc(OC)ccc2n1C | n | n | n | n | n | n
CC(C)c1ccc(NC(=O)Cn2c(=O)oc3cc(S(=O)(=O)N4CCCC4)ccc32)cc1 | x | x | n | x | x | n
COc1ccc(OCc2ccc(C(=O)O)cc2)cc1 | n | 18 | n | n | n | n
Cc1c(-c2ccccc2)nc(-c2ccccc2)[nH]c1=O | n | n | n | n | n | n

Screening results from PubChem BioAssay.
